# Assay results as given in PubChem BioAssay (NCATS).
# Records with an inconclusive call do not appear. Unmarked numbers belong to inactive results. The source made the active and inactive calls. Calls follow the shape of the dose curve; as a rule, active = well fitted inhibition curve with a large enough effect; inconclusive = small, poorly fitted or top-dose-only effect; inactive = no such curve, though single readings can be large or run the other way.
# Test system: Zika virus NS2B-NS3 protease (unlinked complex)
# Assay: Primary screen GU Rhodamine qHTS for Zika virus inhibitors: Unlinked NS2B-NS3 protease assay (AID 1347159); also: nearly all actives have a fitted effect of over 60% in size
# Conditions: Recombinant ZIKV NS2B-NS3 protease, Rhodamine110 substrate fluorescence; series mostly up to 107 µM; activity change, negative = inhibition: at the top concentration
# Excerpt: Avindra Nath, Ph.D., National Institute of Neurological Disorders and Stroke (NINDS), Bethesda, MD
# Radhakrishnan Padmanabhan, Ph.D., Georgetown University (GU), Washington D.C.
# Zika Virus causes congenital defects, including microcephaly and is associated with Guillain-Barre syndrome, eningoencephalitis and myelitis in infected adult. […] Using a target-based approach, we hope to establish a screening paradigm to uncover novel, cell-active NS2B-NS3 protease (Zika Virus) specific inhibitors from NCATS' collection of small molecules using qHTS.
# Four assay panel was created to identify potential Zika Virus inhibitors. Namely, (1) GU unlinked NS2B-NS3 AMC tagged protease qHTS, (2) GU unlinked NS2B-NS3 Rhodamine tagged protease qHTS, (3) NINDS linked NS2B-NS3 AMC tagged protease qHTS, (4) NINDS linked NS2B-NS3 Rhodamine tagged protease qHTS. Active compounds were re-acquired and re-screened to confirm inhibition. Inhibitors were further screened against various confirmatory and counterscreens in dose response format.
# Early Translation Branch (ETB)
# National Center for Advancing Translational Sciences (NCATS), Rockville, MD
# National Institute of Health (NIH), Bethesda, Maryland
# Padmanabhan lab provided the NS2B hydrophilic domain and NS3 protease domain in a noncovalent complex used for the unlinked assay. Control compound aprotinin is obtained from Thermo Scientific (#78432; Waltham, Massachusetts). Rhodamine110 substrate ([N-Cbz]-Nle-Lys-Arg-Arg-Rhod110-Arg-Arg-Lys-Nle-[N-Cbz]) was purchased from either Genscript or Bachem.
# 1536-well Protease (Rhodamine110 Substrate) Assay:
# Briefly, 3 microL of enzyme (25 nM final concentration), in assay buffer (10 mM Tris-HCl pH 8.0 with 0.01% Tween 20) were dispensed into a 1,536-well solid-bottom black plate (Greiner Bio One, Monroe, NC). Twenty-three nL of compounds (final concentration range 7.28 nM to 114 microM) or control Aprotinin (final concentration range 3.47 nM to 114 microM) were transferred via Wako Pin-tool (Wako Automation, Richmond, VA). Samples were incubated (room temperature, protected from light) for 15 minutes followed by a 1 microL Rhodamine110 substrate addition (1.5 microM final concentration). Plates were then immediately read on a ViewLux High-throughput CCD imager (PerkinElmer, Waltham, MA) equipped with FITC fluorescence optics (480(20) nm excitation, 540(25) nm emission), then incubated (room temperature, protected from light) for 15 minutes (~15% conversion). The change in fluorescence intensity over the 15-minute reaction period was normalized against no-inhibitor and no-enzyme controls and the resulting percent inhibition data were fitted to a 4-parameter Hill equation. Aprotinin was used as intraplate control.
# % is scaled to controls: 0 for no effect and ±100 for the full control effect; potency is read from the fitted curve at half-maximal effect.
Structure (SMILES),"activity change, negative = inhibition",Potency
CC1(C)CC2C3=CCC4C5(C)CCC(OC6OC(CO)C(O)C(OC7OC(CO)C(O)C(OC8OC(CO)C(O)C(OC9OC(COC%10OC(CO)C(O)C(O)C%10O)C(O)C(O)C9O)C8O)C7O)C6O)C(C)(C)C5CCC4(C)C3(C)CCC2(C(=O)O)CC1O (stereo not given),-21.5% [at 19.1 µM],
C/C=C/C=C/C(CC(=O)O)Nc1ccc(C=O)cc1 (stereo not given),,11.2 µM (active)
COc1cc(/C=C/CO)ccc1O[C@@H]1O[C@H](CO)[C@@H](O)[C@H](O)[C@H]1O,4.81%,
CC(=O)c1c(C)cc(O)cc1O[C@@H]1O[C@H](CO)[C@@H](O)[C@H](O)[C@H]1O,18.5%,
C=C(C)C1CC2(CO)C(=CC1=O)CCC(O)C2C (stereo not given),25.6%,
C=C(C(=O)OC)C1CCC2(C)C(O[C@@H]3O[C@H](CO)[C@@H](O)[C@H](O)[C@H]3O)CC(=O)C(C)C2C1O (stereo not given in full),-15.1% [at 57.1 µM],
COC(=O)[C@H](OC(C)=O)[C@H]1C(C)(C)C(=O)[C@H]2CC3=C4CC(=O)O[C@@H](c5ccoc5)[C@]4(C)CCC3[C@@]1(C)C2=O (stereo not given in full),-13.3% [at 57.1 µM],
C=CC(C)(O)CC/C=C(\C)C(=O)OC1CC2(C(=O)O)CCC3(C)C(=CCC4C5(C)CCC(OC6OC(COC7OCC(O)C(O)C7O)C(O)C(OC7OCC(O)C(O)C7O)C6OC6OC(CO)C(O)C(O)C6OC6OCC(O)C(O)C6O)C(C)(C)C5CCC43C)C2CC1(C)C (stereo not given),-12.7% [at 19.1 µM],
CC(C)CNC(=O)/C=C/CCCCc1ccc2c(c1)OCO2,-0.945%,
C=CC(C)(C)O[C@@H]1O[C@H](CO[C@@H]2OC[C@](O)(CO)[C@H]2O)[C@@H](O)[C@H](O)[C@H]1O,-2.35%,
C=CC(C)(C)C12CC3C(=O)NC(Cc4cnc[nH]4)C(=O)N3C1Nc1ccccc12 (stereo not given),-2.77%,
OC[C@H]1O[C@@H](OC(CCCCc2ccc(O)cc2)CCc2ccc(O)cc2)[C@H](O[C@@H]2OC[C@](O)(CO)[C@H]2O)[C@@H](O)[C@@H]1O (stereo not given in full),20% [at 32.5 µM],
CC1=CC(=O)C2C(C)(C)CC(O)CC2(C)C1CO (stereo not given),10.6%,
CC1(CO)CC2C(O)C(=O)C3(CO)CC3(C)C2C1 (stereo not given),0.372%,
C/C=C1/[C@H](O[C@@H]2O[C@H](CO)[C@@H](O)[C@H](O)[C@H]2O)OC=C(C(=O)OC)[C@H]1CC(=O)O[C@@H]1O[C@H](CO)[C@@H](O)[C@H](O)[C@H]1O,19.7% [at 32.5 µM],
CC1=CC(=O)C[C@H]2[C@@H]1CC[C@@H](C)[C@]21CO[C@H](c2ccoc2)C1=O,17.2%,
CC(C)[C@H]1CCC(CO)=C[C@@H]1/C=C(\CO)C(=O)O,10.7%,
CC(=O)N1c2ccccc2C2(O)CC3C(=O)NC(CC(C)C)C(=O)N3C12 (stereo not given),8.54%,
COc1cc(C2Oc3c(OC)cc(/C=C/C(=O)OC[C@H]4O[C@@H](OC(C)(C)C(=O)O)[C@H](O)[C@@H](O)[C@@H]4O)cc3C2CO)ccc1O (stereo not given in full),21.7% [at 32.5 µM],
C=CC1(C)CC(OC(=O)C(=C)C(O)COC(C)=O)C(C(=C)C(=O)OC)C(O)C1C(=C)CO (stereo not given),23% [at 57.1 µM],

Structure (SMILES),"activity change, negative = inhibition",Potency
CC(C)=CCC[C@](C)(O[C@@H]1O[C@H](CO[C@@H]2OC[C@@H](O)[C@H](O)[C@H]2O)[C@@H](O)[C@H](O)[C@H]1O)[C@H]1CC[C@]2(C)[C@@H]1[C@H](O)C[C@@H]1[C@@]3(C)CC[C@H](O[C@@H]4O[C@H](CO)[C@@H](O)[C@H](O)[C@H]4O[C@@H]4O[C@H](CO)[C@@H](O)[C@H](O)[C@H]4O)C(C)(C)[C@@H]3CC[C@]12C,34.8% [at 57.1 µM],
CO[C@H]1C=C2C(CC[C@H](O[C@@H]3O[C@H](CO)[C@@H](O)[C@@H](O)[C@H]3O)C2(C)C)[C@]2(C)CC[C@]3(C)C([C@H](C)C(O)C(C=C(C)C)O[C@@H]4O[C@H](CO)[C@@H](O)[C@@H](O)[C@H]4O)CC[C@@]3(C)C12 (stereo not given in full),10.6% [at 32.5 µM],
O=C1C[C@@H](c2ccc(O)cc2)Oc2cc(O)ccc21,15.7%,
CC(C)C(=O)c1cn(CC(=O)COc2ccc(Oc3ccccc3)cc2)c2ccc(C(=O)O)cc12,,8.91 µM (active)
C[C@]12CCC[C@](C)(C(=O)O)C1CCC13C=C(CO)C(CCC12)C3 (stereo not given in full),11.5%,
CC1(C)CCCC2(C)C(CO)C3CCC2C31 (stereo not given),-12.3%,
CNC(=O)O[C@H]1COc2ccc(N3CCN(C4COC4)CC3)cc2[C@@H]1NC(=O)c1ccc(F)cc1,15.6%,
Cc1nnc(C(C)C)n1C1CC2CCC(C1)N2CCC(NC(=O)C1CCC(F)(F)CC1)c1ccccc1 (stereo not given),-3.34%,
COc1cc(/C=C/C(=O)OC2[C@H](O)CC(O)(C(=O)O)C[C@H]2O)ccc1O (stereo not given in full),11.1%,
CC(=O)OCCC(C)CCC1C(C)(O)CCC2C(C)(C)CCCC21C (stereo not given),,8.91 µM (active)
Nc1ccn([C@@H]2C(F)=C(CO)[C@@H](O)[C@H]2O)c(=O)n1,12.4%,
COC(=O)C1=CO[C@@H](O[C@@H]2O[C@H](COC(=O)/C=C/c3cc(OC)c(O)c(OC)c3)[C@@H](O)[C@H](O)[C@H]2O)[C@@H]2C(CO)=CC[C@H]12,0.676% [at 32.5 µM],
O=C(CCO[C@@H]1O[C@H](CO)[C@@H](O)[C@H](O)[C@H]1O)c1ccc(O)cc1,4.61%,
COc1cc(NC(=O)c2ccccn2)ccc1Cl,-9.14%,
CC1(CCC(=O)O)C(=O)C=CC23CC4CC(OC4(C)C2O)C13 (stereo not given),11.3%,
COc1ccc(C(=O)O[C@H]2CC(C)=CC[C@@]3(C)[C@@H](OC(C)=O)C[C@@](O)(C(C)C)[C@H]23)cc1,-12.8% [at 57.1 µM],
CC(C)(OC1OC(CO)C(O)C(O)C1O)C1CCC(O)(CO)C2CC(O)C(C)(O)C2C1 (stereo not given),8.94% [at 57.1 µM],
CC1C/C=C/C=C\CCCCC(O)C/C=C/C(=O)O1 (stereo not given),,17.8 µM (active)
CCOC(=O)[C@H](CCc1ccccc1)CC1(C(=O)N[C@H]2CCc3ccccc3N(CC(=O)O)C2=O)CCCC1,-4.28%,
COc1ccc([C@H]2Cc3cccc(O)c3C(=O)O2)cc1,-9.27%,
